RORg inh: blocks mouse ROR gamma transcriptional activity. Potency, µM (titrated, usually from 53.6 µM), for the others: at the highest dose activity change, negative = inhibition, hits mostly inhibitors. Drosophila S2 Gal4-RORgamma UAS-luciferase reporter, 20 h. P51450. actives 5.4% (n = 310,000); note: nearly all actives have a fitted effect of over 60% in size
Target sequence (P51450 whole entry, looked up, the tested form may be a part): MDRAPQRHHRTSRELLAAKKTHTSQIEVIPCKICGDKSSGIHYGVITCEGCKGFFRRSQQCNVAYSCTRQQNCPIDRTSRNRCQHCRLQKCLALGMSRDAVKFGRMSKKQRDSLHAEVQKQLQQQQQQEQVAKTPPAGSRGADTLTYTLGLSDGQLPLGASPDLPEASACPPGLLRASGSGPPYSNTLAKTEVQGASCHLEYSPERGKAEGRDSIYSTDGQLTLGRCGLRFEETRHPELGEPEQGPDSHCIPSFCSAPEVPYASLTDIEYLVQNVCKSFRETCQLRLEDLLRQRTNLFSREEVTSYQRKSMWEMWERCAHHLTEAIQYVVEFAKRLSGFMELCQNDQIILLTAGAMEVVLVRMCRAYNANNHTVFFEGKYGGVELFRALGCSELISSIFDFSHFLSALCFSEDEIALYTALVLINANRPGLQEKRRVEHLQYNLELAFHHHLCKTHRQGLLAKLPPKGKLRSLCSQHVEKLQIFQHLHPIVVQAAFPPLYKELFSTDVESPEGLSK
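Luciferase reporter read in Schneider cells carrying Gal4-RORγ (mouse) and UAS-Photinus luciferase; cells given compound 1 h before 700 uM copper sulfate induction, then incubated 20 h at ambient temperature.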
Gal4-VP16 FLuc: inhibits Gal4-VP16 luciferase reporter, ROR gamma counter-screen; Drosophila S2 Gal4-VP16 UAS-luciferase, luminescence, 20 h; Potency, µM (top dose mostly 53.6 µM), without a hit: top-dose activity, negative = inhibition, hits mostly inhibitors; actives 3.5% (n = 310,000); AID 2546;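 note: Gal4-VP16 expression switched on by copper sulfate through the metallothionein promoter; nearly all actives have a fitted effect of over 50% in size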
Sfp PPTase inh: inhibitors of Bacillus subtilis Sfp phosphopantetheinyl transferase; Q9F4F7; Biochemical Sfp PPTase activity, qHTS; Potency, µM, inactives show largest response in the series, negative = inhibition, hits mostly inhibitors; actives 3.5% (n = 310,000); AID 1490;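 note: the enzyme is Sfp with the accession as filed and its product quenches rhodamine fluorescence; 0% = enzyme reaction without inhibitor and -100% = no enzyme wells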
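Buffer: 50 mM Hepes-Na pH 7.6, 10 mM MgCl2, 0.01% Nonidet P-40, 0.01% BSA. Enzyme 15 nM, pre-exposed to compound 15 min; substrates then added and fluorescence change tracked over 30 min.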
PLK1 PBD inh: PLK1 (human) polo-box domain binding inhibition | Plk1 PBD binding of FITC phosphopeptide, fluorescence polarization | AID 720504 | actives 2.8% (n = 360,000) | P53350 | Potency, µM, inactives show max response, negative = inhibition, actives largely listed as inhibitors; note: series mostly up to about 57 µM; nearly all actives have a fitted effect of over 65% in size
ALDH1A1 inh: blocks purified human ALDH1A1 activity; Potency, µM (highest dose often 75.3 µM), without a hit: at the top dose activity, negative = inhibition, usual class: inhibitors; AID 1030; Purified ALDH1A1, NADH fluorescence, propionaldehyde substrate; actives 7.3% (n = 220,000); active = well fitted inhibition curve with a large enough effect, not every such curve was filed as active; inconclusive = small, poorly fitted or top-dose-only effect, or another doubt; inactive = no such curve, though single readings can be large or run the other way;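 note: plate controls were no enzyme wells and a reference inhibitor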
* hit, by the source's call; ! = not active in a repeat; [ ] = another dose, or the depositor's remark. Rows were chosen to be rich in hits. Some 12% of all compounds tested hit in one or more screens of this group. Unless noted, calls come from the whole dose curve; as a rule, active = well fitted curve in the direction sought with a large enough effect; inconclusive = small, poorly fitted or top-dose-only effect, or another doubt; inactive = no such curve, though single readings can be large; an effect the other way counts as inactive or inconclusive. Unless noted, % is set by controls: 0 for no effect and ±100 for the full control effect; potency is the fitted concentration of half-maximal effect.

Results for O=C(NNc1ncnc2c1cnn2-c1ccc(F)cc1)c1cccs1 ?
RORg inh: 13µM*; Gal4-VP16 FLuc: -5%; Sfp PPTase inh: 28%; PLK1 PBD inh: -8%; ALDH1A1 inh: -10%

How did COC(=O)c1cc(NC(=O)c2c(Cl)cnn2C)cc(C(=O)OC)c1 do in these assays?
RORg inh: -1%; Gal4-VP16 FLuc: -11%; Sfp PPTase inh: 11%; PLK1 PBD inh: -11%; ALDH1A1 inh: -5%

How did COc1ccc(CCNC(=O)C2CCN(S(=O)(=O)N3CCCCCC3)CC2)cc1OC do in these assays?
RORg inh: -3%; Gal4-VP16 FLuc: -2%; Sfp PPTase inh: 10%; PLK1 PBD inh: 1%; ALDH1A1 inh: 7.9µM*

Results for Cc1ccc(C(=O)NCC2CCCO2)cc1[N+](=O)[O-] (stereo not drawn) ?
RORg inh: 23%; Gal4-VP16 FLuc: 5%; Sfp PPTase inh: 15%; PLK1 PBD inh: -2%; ALDH1A1 inh: 4%

How did COC(=O)CSC1=C(C#N)C(c2ccc3c(c2)OCO3)C2=C(CCCC2=O)N1 (stereo not drawn) do in these assays?
RORg inh: -20%; Gal4-VP16 FLuc: -22%; Sfp PPTase inh: inconclusive; PLK1 PBD inh: -11%; ALDH1A1 inh: -5%

How did COc1cc(/C=N/N=C(N)N)ccc1OCc1ccccc1Cl do in these assays?
RORg inh: inconclusive; Gal4-VP16 FLuc: inconclusive; Sfp PPTase inh: 25µM*; PLK1 PBD inh: -5%; ALDH1A1 inh: inconclusive

Results for CCOC(=O)C(C(=O)OCC)C(Nc1ccc(Br)cc1)c1ccccc1 (stereo not drawn) ?
RORg inh: 11µM*; Gal4-VP16 FLuc: inconclusive; Sfp PPTase inh: -4%; PLK1 PBD inh: -7%; ALDH1A1 inh: 2%

Results for CC(=O)c1ccccn1 ?
RORg inh: -7%; Gal4-VP16 FLuc: 8%; PLK1 PBD inh: -3%; ALDH1A1 inh: inconclusive

Results for Cc1c(C(C)(C)C)c(C=S)n2ccccc12 ?
RORg inh: 2%; Gal4-VP16 FLuc: 13%; Sfp PPTase inh: 50µM*; PLK1 PBD inh: inconclusive; ALDH1A1 inh: 22µM*

Results for CCn1c(/C=C/c2ccccc2)nc2ccccc2c1=O ?
RORg inh: 33%; Gal4-VP16 FLuc: -7%; Sfp PPTase inh: -5%; PLK1 PBD inh: -11%; ALDH1A1 inh: 1%

How did Cc1cccn2c(=O)c3cc(C(=O)NCCc4ccccc4)c(=N)n(CCCn4ccnc4)c3nc12 do in these assays?
RORg inh: -12%; Gal4-VP16 FLuc: inconclusive; Sfp PPTase inh: 9%; PLK1 PBD inh: -1%; ALDH1A1 inh: 5.6µM*

Results for COc1ccc(-c2cn[nH]c2-c2ccc(OCc3ccccc3)cc2O)cc1OC ?
RORg inh: 7%; Gal4-VP16 FLuc: -2%; Sfp PPTase inh: 8%; PLK1 PBD inh: 3%

How did CN(C)S(=O)(=O)c1ccc(NC(=O)CN2CCOCC2)cc1 do in these assays?
RORg inh: -23%; Gal4-VP16 FLuc: 6%; Sfp PPTase inh: 30%; PLK1 PBD inh: -8%

How did COCCCN(C(=S)NC(=O)C(C)(C)C)c1c(N)n(Cc2ccccc2)c(=O)[nH]c1=O do in these assays?
RORg inh: -32%; Gal4-VP16 FLuc: 2%; Sfp PPTase inh: -29%; PLK1 PBD inh: inconclusive; ALDH1A1 inh: 28µM*

What do the screens show for `Cc1[nH]n(-c2ccccc2)c(=O)c1N=Nc1ccc(C(=O)O)cc1`?
RORg inh: 31%; Gal4-VP16 FLuc: 15%; Sfp PPTase inh: 2%; PLK1 PBD inh: -5%

Results for C=CCNC(=S)N/N=C(\C)c1cc(OC)c(OC)c(OC)c1 ?
RORg inh: 2µM*; Gal4-VP16 FLuc: 4.5µM*; Sfp PPTase inh: 16%; PLK1 PBD inh: -21%; ALDH1A1 inh: 10%

Results for O=C(Nc1ccc(-c2nc3ccccc3o2)cc1)C1CCCO1 (stereo not drawn) ?
RORg inh: -35%; Gal4-VP16 FLuc: inconclusive; Sfp PPTase inh: -1%; PLK1 PBD inh: -18%; ALDH1A1 inh: inconclusive

Results for Cc1ccc2cc(C=C(C#N)C#N)c(N3CCCCC3)nc2c1 ?
RORg inh: 39%; Gal4-VP16 FLuc: -6%; Sfp PPTase inh: -13%; PLK1 PBD inh: inconclusive; ALDH1A1 inh: 7.9µM*

How did CCN(CC)C1CCN(C(=O)c2ccc(OC3CCN(C(=O)CCOC)CC3)cc2)C1 (stereo not drawn) do in these assays?
PLK1 PBD inh: -2%

Results for CCNC(=O)C1CCCN(C(=O)c2ccc(OC(F)F)cc2)CC1 (stereo not drawn) ?
PLK1 PBD inh: -13%

What do the screens show for `CC(=O)NC1=C(N(C)C2CCS(=O)(=O)C2)C(=O)c2ccccc2C1=O` (stereo not drawn)?
RORg inh: 2.5µM*; Gal4-VP16 FLuc: 7.9µM*; Sfp PPTase inh: -9%; PLK1 PBD inh: -8%; ALDH1A1 inh: inconclusive

What do the screens show for `COC(=O)C/C=C/[C@@H](C)[C@H](NC(=O)OCC(Cl)(Cl)Cl)c1cccc(OC)c1`?
RORg inh: 12%; Gal4-VP16 FLuc: -1%; Sfp PPTase inh: 20%; ALDH1A1 inh: -8%

What do the screens show for `Cc1cccc(C)c1NC(=O)COC(=O)c1cc(=O)c2ccccc2o1`?
RORg inh: -2%; Gal4-VP16 FLuc: 5%; Sfp PPTase inh: 3%; PLK1 PBD inh: 21µM*

What do the screens show for `CCOC(=O)/C(C)=N/Nc1nc(-c2ccc(NC(C)=O)cc2)cs1`?
RORg inh: -15%; Gal4-VP16 FLuc: -16%; Sfp PPTase inh: 28µM*; PLK1 PBD inh: -4%

How did CCCCCCn1c(=O)n2n(c1=O)[C@@H]1CN(S(=O)(=O)c3ccc(C)cc3)C[C@]1(O)[C@@H](OC(=O)NCc1ccccc1)C2 do in these assays?
PLK1 PBD inh: -5%

How did CCCCCCN1C[C@@H](O)[C@H](n2cc(COC(=O)c3ccccc3)nn2)C[C@@H]1c1ccc(C)cc1 do in these assays?
PLK1 PBD inh: 1%

How did CC1=C(C(=O)N2CCOCC2)CC(CC(=O)NCCc2ccccn2)C(=O)N1Cc1ccccc1 (stereo not drawn) do in these assays?
PLK1 PBD inh: -9%

How did O=C(Cn1c(C(F)(F)F)nc2ccccc21)Oc1cccc(C(F)(F)F)c1 do in these assays?
RORg inh: -1%; Gal4-VP16 FLuc: -8%; Sfp PPTase inh: 79µM*; PLK1 PBD inh: -6%; ALDH1A1 inh: -2%

What do the screens show for `Cn1cc(Br)c(NC(=O)/C=C/C(=O)O)n1`?
RORg inh: inconclusive; Gal4-VP16 FLuc: inconclusive; Sfp PPTase inh: 8.9µM*; PLK1 PBD inh: -12%

What do the screens show for `COc1ccc(C(c2c(O)nc(SC)n(C)c2=O)c2c(O)nc(SC)n(C)c2=O)cc1O`?
RORg inh: 0%; Gal4-VP16 FLuc: -4%; Sfp PPTase inh: 50µM*; PLK1 PBD inh: -12%; ALDH1A1 inh: 14µM*

Results for CSc1nc(N(CCO)CCO)c2sc3nc(-c4ccco4)c4c(c3c2n1)CCC4 ?
RORg inh: 0%[0.365 µM]; Sfp PPTase inh: 18µM*; PLK1 PBD inh: inconclusive; ALDH1A1 inh: inconclusive

How did O=C(O)c1ccccc1NC(=S)NC(=O)c1cccc2ccccc12 do in these assays?
RORg inh: -2%; Gal4-VP16 FLuc: 5%; Sfp PPTase inh: 50µM*; PLK1 PBD inh: -21%; ALDH1A1 inh: inconclusive

What do the screens show for `CC(C)(C)c1ccc(O)c(N=Cc2cc(Br)ccc2O)c1`?
RORg inh: 10µM*; Gal4-VP16 FLuc: inconclusive; Sfp PPTase inh: 50µM*; PLK1 PBD inh: 3%; ALDH1A1 inh: inconclusive

How did O=C1OC(c2ccc(F)cc2)=C/C1=C\c1ccc([N+](=O)[O-])o1 do in these assays?
RORg inh: -40%; Gal4-VP16 FLuc: inconclusive; Sfp PPTase inh: inconclusive; ALDH1A1 inh: 20µM*

Screens (PubChem)
